Data on two molecules can be found in ChEMBL document CHEMBL2218924, “A broad activity screen in support of a chemogenomic map for kinase signalling research and drug discovery” (Biochem J, 2013).

The residual activity is the signal under treatment as a percentage of the control signal.

Test [1] has as its target Death-associated protein kinase 1 (Homo sapiens) (UniProt P53355). The settings on record: at 10 µM.
For test [2], the target named is Death-associated protein kinase 2 (Homo sapiens) (UniProt Q9UIK4). The settings on record: at 1 µM.
Test [3] concerns the target T1, Serine/threonine-protein kinase DCLK2 (Homo sapiens) (UniProt Q8N568).
T1 sequence (whole entry): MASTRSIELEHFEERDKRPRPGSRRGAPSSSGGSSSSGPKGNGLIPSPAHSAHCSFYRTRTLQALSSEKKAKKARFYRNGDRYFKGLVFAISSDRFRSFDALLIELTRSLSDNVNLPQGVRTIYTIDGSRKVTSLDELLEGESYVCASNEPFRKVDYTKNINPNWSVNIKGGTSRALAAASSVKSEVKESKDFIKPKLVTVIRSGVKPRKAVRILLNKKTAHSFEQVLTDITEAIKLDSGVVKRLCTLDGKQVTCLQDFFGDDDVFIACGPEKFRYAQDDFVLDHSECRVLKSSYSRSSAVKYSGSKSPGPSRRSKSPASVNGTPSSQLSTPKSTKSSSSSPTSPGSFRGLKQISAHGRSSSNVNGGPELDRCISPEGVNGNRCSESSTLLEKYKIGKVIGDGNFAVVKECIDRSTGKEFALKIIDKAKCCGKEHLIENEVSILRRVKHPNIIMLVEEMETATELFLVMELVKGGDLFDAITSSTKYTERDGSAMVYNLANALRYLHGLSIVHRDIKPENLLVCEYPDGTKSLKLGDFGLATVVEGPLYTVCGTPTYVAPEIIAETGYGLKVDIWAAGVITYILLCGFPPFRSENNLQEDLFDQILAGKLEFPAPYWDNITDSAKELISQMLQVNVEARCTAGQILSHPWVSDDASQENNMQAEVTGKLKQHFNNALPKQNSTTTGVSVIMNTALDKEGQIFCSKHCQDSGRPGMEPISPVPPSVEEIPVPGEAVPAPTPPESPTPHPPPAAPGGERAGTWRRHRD
To be noted: at 1 µM.

The target in test [4] is T1, Serine/threonine-protein kinase DCLK2 (Homo sapiens). To be noted: at 10 µM.
Test [5] deals with T2, Discoidin domain-containing receptor 2 (Homo sapiens) (UniProt Q16832).
T2 sequence (whole entry): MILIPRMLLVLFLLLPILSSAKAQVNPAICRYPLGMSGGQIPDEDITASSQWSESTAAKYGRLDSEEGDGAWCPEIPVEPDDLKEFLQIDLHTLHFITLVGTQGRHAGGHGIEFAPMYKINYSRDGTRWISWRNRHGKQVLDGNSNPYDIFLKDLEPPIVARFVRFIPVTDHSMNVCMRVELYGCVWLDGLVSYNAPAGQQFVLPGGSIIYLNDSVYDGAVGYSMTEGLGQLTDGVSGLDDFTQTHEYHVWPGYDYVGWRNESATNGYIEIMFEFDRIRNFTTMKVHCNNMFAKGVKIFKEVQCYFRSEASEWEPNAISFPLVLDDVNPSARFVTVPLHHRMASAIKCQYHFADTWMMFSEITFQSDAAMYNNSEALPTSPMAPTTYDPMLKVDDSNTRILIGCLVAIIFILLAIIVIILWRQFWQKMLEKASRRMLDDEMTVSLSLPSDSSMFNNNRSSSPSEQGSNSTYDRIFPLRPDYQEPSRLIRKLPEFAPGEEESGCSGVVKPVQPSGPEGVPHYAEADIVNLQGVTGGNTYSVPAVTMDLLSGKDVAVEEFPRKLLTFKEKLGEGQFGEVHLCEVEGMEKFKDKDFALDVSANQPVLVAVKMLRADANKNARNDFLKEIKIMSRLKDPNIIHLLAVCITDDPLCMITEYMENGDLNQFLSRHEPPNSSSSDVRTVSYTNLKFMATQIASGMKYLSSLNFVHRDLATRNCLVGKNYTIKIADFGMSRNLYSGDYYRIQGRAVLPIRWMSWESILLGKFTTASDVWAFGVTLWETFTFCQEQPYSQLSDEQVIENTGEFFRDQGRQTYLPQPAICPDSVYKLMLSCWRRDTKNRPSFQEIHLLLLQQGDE
The settings on record: at 1 µM.

Test [6] addresses T2, Discoidin domain-containing receptor 2 (Homo sapiens). The settings on record: at 10 µM.
Test [7] deals with T3, Myotonin-protein kinase (Homo sapiens) (UniProt Q09013).
T3 sequence (whole entry): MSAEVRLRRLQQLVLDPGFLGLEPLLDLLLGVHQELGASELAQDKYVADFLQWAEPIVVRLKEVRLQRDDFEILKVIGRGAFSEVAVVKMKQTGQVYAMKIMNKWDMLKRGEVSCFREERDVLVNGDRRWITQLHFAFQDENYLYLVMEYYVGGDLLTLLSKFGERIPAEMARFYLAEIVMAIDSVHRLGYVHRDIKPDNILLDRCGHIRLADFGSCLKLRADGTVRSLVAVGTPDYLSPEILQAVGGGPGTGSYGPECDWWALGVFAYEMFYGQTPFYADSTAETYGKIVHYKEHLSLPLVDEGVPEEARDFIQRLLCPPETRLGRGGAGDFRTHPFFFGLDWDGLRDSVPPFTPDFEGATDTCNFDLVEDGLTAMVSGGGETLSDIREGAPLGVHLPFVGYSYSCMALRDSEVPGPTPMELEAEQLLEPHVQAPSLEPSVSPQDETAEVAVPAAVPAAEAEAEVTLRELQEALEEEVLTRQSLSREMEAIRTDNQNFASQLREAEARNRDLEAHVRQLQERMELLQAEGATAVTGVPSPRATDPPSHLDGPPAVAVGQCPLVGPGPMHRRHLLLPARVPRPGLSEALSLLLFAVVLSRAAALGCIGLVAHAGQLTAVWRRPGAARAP
The settings on record: at 1 µM.

Test [8] concerns the target T3, Myotonin-protein kinase (Homo sapiens). To be noted: at 10 µM.
Test [9] addresses T4, Serine/threonine-protein kinase 17A (Homo sapiens) (UniProt Q9UEE5).
T4 sequence (whole entry): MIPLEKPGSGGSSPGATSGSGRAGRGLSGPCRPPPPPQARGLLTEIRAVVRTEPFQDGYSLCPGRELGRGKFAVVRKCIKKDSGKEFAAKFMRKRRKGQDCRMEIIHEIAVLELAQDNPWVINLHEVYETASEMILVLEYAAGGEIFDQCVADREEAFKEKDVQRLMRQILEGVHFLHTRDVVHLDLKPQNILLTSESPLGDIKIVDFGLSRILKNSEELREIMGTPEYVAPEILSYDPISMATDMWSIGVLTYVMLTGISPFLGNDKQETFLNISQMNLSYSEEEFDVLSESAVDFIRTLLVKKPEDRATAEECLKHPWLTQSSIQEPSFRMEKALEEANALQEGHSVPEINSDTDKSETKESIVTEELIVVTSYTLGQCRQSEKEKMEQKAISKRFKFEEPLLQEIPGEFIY
The settings on record: at 1 µM.

The target of test [10] is T4, Serine/threonine-protein kinase 17A (Homo sapiens). The settings on record: at 10 µM.
Test [11] concerns the target T5, Dual specificity tyrosine-phosphorylation-regulated kinase 2 (Homo sapiens) (UniProt Q92630).
T5 sequence (whole entry): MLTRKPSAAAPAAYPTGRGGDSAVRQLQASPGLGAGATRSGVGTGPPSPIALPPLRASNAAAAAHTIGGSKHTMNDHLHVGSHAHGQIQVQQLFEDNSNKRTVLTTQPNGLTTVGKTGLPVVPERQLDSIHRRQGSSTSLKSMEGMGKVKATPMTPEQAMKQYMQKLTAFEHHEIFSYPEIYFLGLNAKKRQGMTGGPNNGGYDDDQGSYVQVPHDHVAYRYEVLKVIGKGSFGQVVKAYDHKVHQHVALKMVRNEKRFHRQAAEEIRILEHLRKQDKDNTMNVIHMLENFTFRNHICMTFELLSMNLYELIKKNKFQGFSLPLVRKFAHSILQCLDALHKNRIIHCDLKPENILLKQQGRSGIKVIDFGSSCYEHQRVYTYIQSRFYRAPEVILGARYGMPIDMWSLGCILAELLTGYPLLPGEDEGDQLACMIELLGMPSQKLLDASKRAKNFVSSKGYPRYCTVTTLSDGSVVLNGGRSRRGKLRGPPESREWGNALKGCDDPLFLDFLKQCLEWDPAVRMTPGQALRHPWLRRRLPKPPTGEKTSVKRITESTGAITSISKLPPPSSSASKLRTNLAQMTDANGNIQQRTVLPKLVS
To be noted: at 1 µM.

Test [12] deals with T5, Dual specificity tyrosine-phosphorylation-regulated kinase 2 (Homo sapiens). The settings on record: at 10 µM.
Test [13] has as its target T6, Ephrin type-A receptor 1 (Homo sapiens) (UniProt P21709).
T6 sequence (whole entry): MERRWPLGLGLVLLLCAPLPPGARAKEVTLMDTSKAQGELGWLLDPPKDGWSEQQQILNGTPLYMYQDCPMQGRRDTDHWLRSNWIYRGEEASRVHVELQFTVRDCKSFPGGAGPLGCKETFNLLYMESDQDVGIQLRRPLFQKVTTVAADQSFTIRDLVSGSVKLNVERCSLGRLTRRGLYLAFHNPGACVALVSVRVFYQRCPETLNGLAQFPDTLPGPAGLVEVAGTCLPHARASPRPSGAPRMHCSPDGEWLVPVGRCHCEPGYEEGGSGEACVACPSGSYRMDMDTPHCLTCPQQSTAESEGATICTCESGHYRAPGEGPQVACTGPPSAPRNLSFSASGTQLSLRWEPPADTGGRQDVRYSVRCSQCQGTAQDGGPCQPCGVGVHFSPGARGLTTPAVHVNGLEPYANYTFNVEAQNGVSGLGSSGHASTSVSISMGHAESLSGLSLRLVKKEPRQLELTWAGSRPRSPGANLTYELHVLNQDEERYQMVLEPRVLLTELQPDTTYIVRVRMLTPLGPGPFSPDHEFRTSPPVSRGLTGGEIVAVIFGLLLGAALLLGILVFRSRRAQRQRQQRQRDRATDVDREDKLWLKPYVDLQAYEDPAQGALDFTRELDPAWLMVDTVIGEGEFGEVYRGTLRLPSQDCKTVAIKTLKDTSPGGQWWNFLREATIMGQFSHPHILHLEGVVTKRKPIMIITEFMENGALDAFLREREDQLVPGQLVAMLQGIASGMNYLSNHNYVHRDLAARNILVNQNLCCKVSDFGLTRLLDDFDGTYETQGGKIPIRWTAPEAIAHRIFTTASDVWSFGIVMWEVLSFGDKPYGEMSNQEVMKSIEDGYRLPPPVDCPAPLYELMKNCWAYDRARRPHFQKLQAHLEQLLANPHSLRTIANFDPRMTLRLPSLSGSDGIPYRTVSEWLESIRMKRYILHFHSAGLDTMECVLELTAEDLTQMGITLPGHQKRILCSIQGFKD
To be noted: at 1 µM.

Test [14] addresses T6, Ephrin type-A receptor 1 (Homo sapiens). To be noted: at 10 µM.
Test [15] concerns the target Ephrin type-A receptor 2 (Homo sapiens) (UniProt P29317). The settings on record: at 1 µM.
For test [16] the target is unchanged. The settings on record: at 10 µM.
The target of test [17] is T7, Ephrin type-A receptor 3 (Homo sapiens) (UniProt P29320).
T7 sequence (whole entry): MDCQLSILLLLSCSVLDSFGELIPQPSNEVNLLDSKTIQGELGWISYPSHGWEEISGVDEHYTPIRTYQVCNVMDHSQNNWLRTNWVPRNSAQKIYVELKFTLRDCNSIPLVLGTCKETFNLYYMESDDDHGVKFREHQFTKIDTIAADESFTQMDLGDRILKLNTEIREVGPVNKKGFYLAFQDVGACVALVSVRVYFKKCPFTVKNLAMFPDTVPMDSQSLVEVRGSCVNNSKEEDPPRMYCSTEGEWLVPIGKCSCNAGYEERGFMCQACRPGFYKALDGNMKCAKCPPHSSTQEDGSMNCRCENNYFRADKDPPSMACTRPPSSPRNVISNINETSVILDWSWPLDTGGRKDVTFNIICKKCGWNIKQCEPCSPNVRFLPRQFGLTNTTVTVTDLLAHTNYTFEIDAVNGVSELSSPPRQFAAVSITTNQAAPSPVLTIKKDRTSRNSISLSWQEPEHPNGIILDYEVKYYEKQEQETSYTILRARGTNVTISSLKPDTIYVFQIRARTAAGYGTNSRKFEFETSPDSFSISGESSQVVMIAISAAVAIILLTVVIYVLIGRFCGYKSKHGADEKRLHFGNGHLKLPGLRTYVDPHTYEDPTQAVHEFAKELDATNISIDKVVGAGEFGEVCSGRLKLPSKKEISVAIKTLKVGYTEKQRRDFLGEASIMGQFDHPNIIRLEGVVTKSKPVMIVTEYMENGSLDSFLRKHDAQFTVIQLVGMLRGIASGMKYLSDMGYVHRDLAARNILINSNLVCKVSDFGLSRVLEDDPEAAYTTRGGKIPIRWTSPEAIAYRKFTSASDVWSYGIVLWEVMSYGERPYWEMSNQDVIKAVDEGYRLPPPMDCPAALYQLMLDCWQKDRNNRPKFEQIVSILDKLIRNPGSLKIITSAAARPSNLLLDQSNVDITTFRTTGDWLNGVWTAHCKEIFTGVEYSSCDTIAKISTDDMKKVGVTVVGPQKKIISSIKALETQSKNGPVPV
To be noted: at 1 µM.

Test [18] concerns the target Death-associated protein kinase 2 (Homo sapiens) (UniProt Q9UIK4). The settings on record: at 10 µM.

Sequence of Ephrin type-A receptor 2 (Homo sapiens) (P29317 whole entry): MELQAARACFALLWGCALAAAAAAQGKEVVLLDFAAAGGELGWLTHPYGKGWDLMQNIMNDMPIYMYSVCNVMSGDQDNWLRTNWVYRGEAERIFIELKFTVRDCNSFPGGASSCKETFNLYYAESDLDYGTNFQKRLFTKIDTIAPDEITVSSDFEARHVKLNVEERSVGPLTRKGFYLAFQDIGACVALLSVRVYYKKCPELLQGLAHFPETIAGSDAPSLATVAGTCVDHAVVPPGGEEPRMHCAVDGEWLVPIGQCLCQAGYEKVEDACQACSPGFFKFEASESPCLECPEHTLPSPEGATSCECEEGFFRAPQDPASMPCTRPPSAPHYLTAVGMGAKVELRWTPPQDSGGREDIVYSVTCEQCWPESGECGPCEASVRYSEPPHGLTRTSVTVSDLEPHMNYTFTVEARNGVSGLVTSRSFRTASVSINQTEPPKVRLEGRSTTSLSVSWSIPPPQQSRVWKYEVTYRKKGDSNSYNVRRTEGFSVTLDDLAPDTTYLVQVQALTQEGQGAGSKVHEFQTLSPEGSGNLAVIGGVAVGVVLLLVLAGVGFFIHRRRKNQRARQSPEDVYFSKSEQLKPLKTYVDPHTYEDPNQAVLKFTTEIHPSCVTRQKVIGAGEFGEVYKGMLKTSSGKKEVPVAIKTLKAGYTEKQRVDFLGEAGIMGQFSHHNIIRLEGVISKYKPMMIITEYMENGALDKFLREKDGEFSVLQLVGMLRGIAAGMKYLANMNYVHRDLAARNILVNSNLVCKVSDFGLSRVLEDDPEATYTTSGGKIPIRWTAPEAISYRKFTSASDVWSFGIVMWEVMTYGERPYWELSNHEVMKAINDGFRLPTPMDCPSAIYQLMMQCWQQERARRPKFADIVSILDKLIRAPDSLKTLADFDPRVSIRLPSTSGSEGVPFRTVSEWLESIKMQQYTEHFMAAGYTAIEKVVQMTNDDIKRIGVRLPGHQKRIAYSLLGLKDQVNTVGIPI
Sequence of Death-associated protein kinase 2 (Homo sapiens) (Q9UIK4 whole entry, looked up): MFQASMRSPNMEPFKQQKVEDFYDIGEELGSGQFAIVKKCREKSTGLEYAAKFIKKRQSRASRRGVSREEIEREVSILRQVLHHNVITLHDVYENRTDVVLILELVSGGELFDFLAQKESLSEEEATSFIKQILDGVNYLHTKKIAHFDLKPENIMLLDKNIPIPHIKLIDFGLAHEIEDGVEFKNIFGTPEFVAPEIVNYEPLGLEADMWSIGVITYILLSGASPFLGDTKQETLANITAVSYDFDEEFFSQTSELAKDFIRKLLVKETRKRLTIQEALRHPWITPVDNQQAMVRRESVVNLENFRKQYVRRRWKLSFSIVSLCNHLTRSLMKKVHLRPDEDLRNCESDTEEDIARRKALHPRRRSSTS
Sequence of Death-associated protein kinase 1 (Homo sapiens) (P53355 whole entry, looked up): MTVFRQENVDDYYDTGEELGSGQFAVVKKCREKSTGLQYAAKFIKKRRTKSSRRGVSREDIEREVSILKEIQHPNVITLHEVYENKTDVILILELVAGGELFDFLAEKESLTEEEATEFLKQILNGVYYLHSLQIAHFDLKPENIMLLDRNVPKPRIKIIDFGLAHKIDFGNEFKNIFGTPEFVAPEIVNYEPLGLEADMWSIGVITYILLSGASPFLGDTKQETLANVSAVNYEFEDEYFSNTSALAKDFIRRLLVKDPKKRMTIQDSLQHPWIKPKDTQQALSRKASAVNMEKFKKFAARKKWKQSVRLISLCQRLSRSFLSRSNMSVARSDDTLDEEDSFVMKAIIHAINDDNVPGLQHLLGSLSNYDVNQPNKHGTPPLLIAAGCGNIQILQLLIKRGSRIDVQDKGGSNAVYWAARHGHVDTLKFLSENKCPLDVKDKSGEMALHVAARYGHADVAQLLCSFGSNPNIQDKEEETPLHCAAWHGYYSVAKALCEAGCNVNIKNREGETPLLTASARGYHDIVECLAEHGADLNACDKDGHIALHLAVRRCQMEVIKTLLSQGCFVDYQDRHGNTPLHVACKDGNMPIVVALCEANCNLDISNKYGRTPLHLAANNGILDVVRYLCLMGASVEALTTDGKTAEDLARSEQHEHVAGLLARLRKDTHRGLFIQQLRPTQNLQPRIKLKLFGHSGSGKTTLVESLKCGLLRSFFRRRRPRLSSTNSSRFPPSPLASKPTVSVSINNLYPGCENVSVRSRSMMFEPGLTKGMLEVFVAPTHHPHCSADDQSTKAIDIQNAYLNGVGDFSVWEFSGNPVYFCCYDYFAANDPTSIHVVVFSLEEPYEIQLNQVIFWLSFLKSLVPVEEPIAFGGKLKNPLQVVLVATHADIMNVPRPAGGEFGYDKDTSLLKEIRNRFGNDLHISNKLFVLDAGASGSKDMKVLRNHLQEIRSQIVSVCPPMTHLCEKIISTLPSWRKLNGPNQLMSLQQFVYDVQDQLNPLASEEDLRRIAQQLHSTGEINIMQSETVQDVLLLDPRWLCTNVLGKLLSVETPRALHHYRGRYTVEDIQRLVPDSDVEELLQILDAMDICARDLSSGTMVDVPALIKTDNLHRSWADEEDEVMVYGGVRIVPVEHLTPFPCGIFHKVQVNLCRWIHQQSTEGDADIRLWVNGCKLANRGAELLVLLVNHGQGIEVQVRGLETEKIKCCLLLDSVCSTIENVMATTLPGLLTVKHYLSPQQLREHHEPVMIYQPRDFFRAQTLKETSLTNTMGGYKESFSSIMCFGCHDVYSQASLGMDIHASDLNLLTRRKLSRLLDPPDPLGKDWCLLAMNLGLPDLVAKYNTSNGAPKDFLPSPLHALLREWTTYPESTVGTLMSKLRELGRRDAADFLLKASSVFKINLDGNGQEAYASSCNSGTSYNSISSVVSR

With `Cc1nc(-c2ccccc2)c(-c2ccncc2)o1`, the residual activity in [1] was determined as 95%; in test [2] it was 99%; in [3], 124%; in test [4], 113%; in test [5], 50%; in test [6] it was 36%. Further, the residual activity amounted to 104% in test [7]; 102% in [8]; 120% in [9]; 77% in test [10]; 99% in test [11]; 87% in test [12]. Further, the residual activity is 103% in [13]; 81% in [14]; 93% in test [15]; 59% in test [16]; 92% in test [17].

With `Ic1cccc(CSc2nnc(-c3ccncc3)o2)c1`, the residual activity in [1] came to 76%; in test [2], 96%; in test [18] it was 100%; in test [3], 100%; in [4], 97%; in [5], 86%. The residual activity in test [6] amounted to 82%; in test [7] it was 82%; in test [8] it was 81%; in test [9], 100%; in [10] it was 3%; in test [11], 87%. Moreover, the residual activity in test [12] was found to be 60%; in [13], 95%; in [14] it was 88%; in [15], 90%; in [16] it was 91%; in test [17] it was 96%.
